This is part of a sample that, as a whole, favours compounds with a hit. Of some 79,000 tested, about 15% had one in any assay. Activity calls are given as the source filed them. Cut-off read from the data, not from the text of the source: active = growth inhibition above about 70%; inactive = the rest.
What was measured:
[1] = NCI Yeast Anticancer Drug Screen. Data for the rad52 strain (AID 147);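 note: 0% = growth of vehicle-treated control cultures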; conditions: S. cerevisiae rad52 mutant growth inhibition, stronger effect = higher value
In short: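 Genetically altered yeast (DNA damage repair defect) treated with compound; inhibition calculated relative to vehicle.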

[2] = NCI Yeast Anticancer Drug Screen. Data for the wt1 strain (AID 149);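 note: 0% = growth of vehicle-treated wt1 cultures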; conditions: S. cerevisiae wt1 strain (SPY 50644) growth inhibition, stronger effect = higher value
In short: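 Each compound is tested on wt1 yeast and the loss of growth versus vehicle gives the inhibition value.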

[3] = NCI Yeast Anticancer Drug Screen. Data for the rad50EPP+ strain (AID 151);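 note: 0% = growth of vehicle-treated control cultures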; conditions: S. cerevisiae rad50 mutant strain, stronger effect = higher value
In short: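 Strain rad50EPP+; compound exposure; % growth inhibition vs vehicle.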

[4] = NCI Yeast Anticancer Drug Screen. Data for the mgt1 strain (AID 153); conditions: S. cerevisiae mgt1 mutant growth inhibition, stronger effect = higher value
In short: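 Read-out: yeast growth inhibition vs vehicle control. Strain mgt1, drawn from a panel altered in DNA damage repair or cell cycle control.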

[5] = NCI Yeast Anticancer Drug Screen. Data for the rad50 strain (AID 155);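 note: 0% = growth of vehicle-only cultures of the same strain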; conditions: S. cerevisiae rad50 strain growth inhibition, stronger effect = higher value
In short: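 Vehicle-treated cultures provide the reference for the growth inhibition reported for compound-exposed, repair-deficient yeast.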

[6] = NCI Yeast Anticancer Drug Screen. Data for the mec2-1 strain (AID 157); conditions: S. cerevisiae mec2-1 strain, stronger effect = higher value
In short: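 Cells of the genetically defined mec2-1 yeast strain are incubated with test compound. Inhibition of growth is calculated against vehicle-treated controls.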

[7] = NCI Yeast Anticancer Drug Screen. Data for the rad14 strain (AID 159);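 note: 0% = growth of vehicle-treated control cultures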; conditions: S. cerevisiae rad14 strain growth inhibition, stronger effect = higher value
In short: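 Inhibition of growth is reported for a repair-deficient yeast mutant following compound treatment, calculated relative to cultures that received vehicle.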

[8] = NCI Yeast Anticancer Drug Screen. Data for the sgs1 mgt1 strain (AID 161);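 note: 0% = growth of cultures given vehicle only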; conditions: S. cerevisiae sgs1 mgt1 strain, stronger effect = higher value
In short: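 Read-out: growth inhibition vs vehicle controls. Cells: mutant yeast strain deficient in DNA damage repair.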

[9] = NCI Yeast Anticancer Drug Screen. Data for the CLN2oe strain (AID 163);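 note: 0% = growth of vehicle-only control cultures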; conditions: S. cerevisiae CLN2oe strain, stronger effect = higher value
In short: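 Strain altered in cell-cycle control, incubated with compound; growth compared to solvent-treated controls.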

[10] = NCI Yeast Anticancer Drug Screen. Data for the cln2 rad14 strain (AID 165);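 note: 0% = growth equal to vehicle treated cultures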; conditions: S. cerevisiae cln2 rad14 strain, stronger effect = higher value
In short: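 The screen exposed genetically defined yeast (cln2 rad14) to test compounds and scored growth inhibition relative to vehicle-treated controls.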

[11] = NCI Yeast Anticancer Drug Screen. Data for the wt2 strain (AID 169); conditions: S. cerevisiae wt2 strain growth inhibition, stronger effect = higher value
In short: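 Steps: yeast strain treated with compound; growth recorded; inhibition calculated relative to cultures given vehicle alone.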

[12] = NCI Yeast Anticancer Drug Screen. Data for the mlh1 strain (AID 171);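 note: 0% = growth of vehicle-treated control cultures of the same strain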; conditions: S. cerevisiae mlh1 strain growth inhibition, stronger effect = higher value
In short: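 Yeast screen: mutant strain plus compound, growth scored against vehicle control wells.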

[13] = NCI Yeast Anticancer Drug Screen. Data for the sgs1 strain (AID 173);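 note: 0% = growth of vehicle-only control cultures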; conditions: S. cerevisiae sgs1 mutant, stronger effect = higher value
In short: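 Inhibition of yeast growth served as the measure. The mutant strain was treated with each compound, and growth was normalised to cultures receiving vehicle alone.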

[14] = NCI Yeast Anticancer Drug Screen. Data for the mlh1 rad18 strain (AID 175); conditions: S. cerevisiae mlh1 rad18 strain growth inhibition, stronger effect = higher value
In short: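 Compound-treated yeast growth, normalised to vehicle controls. Strain bears defined DNA repair mutations.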

[15] = NCI Yeast Anticancer Drug Screen. Data for the rad18 strain (AID 177); conditions: S. cerevisiae rad18 mutant growth inhibition, stronger effect = higher value
In short: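 Inhibition values reflect reduced yeast growth compared with vehicle-treated controls, using a strain engineered with a DNA damage repair defect.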

[16] = NCI Yeast Anticancer Drug Screen. Data for the bub3 strain (AID 167); conditions: S. cerevisiae bub3 mutant strain, stronger effect = higher value
In short: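 Mutant yeast screening strain plus compound; vehicle-treated cultures serve as the 0% inhibition reference.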

[17] = at 5.0 µM (retest, dose inferred, filed as 0.5)
[18] = at 50.0 µM (retest, dose inferred, filed as 5.0)

Measured: growth inhibition

CS(=O)(=O)O.[Ag]
inactive: [4]; at 1.2 µM 65% | [6]; at 1.2 µM 67% | [7]; at 1.2 µM 59% | [8]; [17] -25% | [9]; at 1.2 µM 62% | [10]; [17] 55% | [11]; at 1.2 µM 27% | [14]; at 50.0 µM 43.8%
active: [1]; at 1.2 µM 72% | [1]; at 3.7 µM 99% | [1]; at 11.0 µM 99% | [1]; at 33.0 µM 99% | [1]; at 100.0 µM 98% | [2]; at 1.2 µM 77% | [2]; at 3.7 µM 99% | [2]; at 11.0 µM 99% | [2]; at 33.0 µM 99% | [2]; at 100.0 µM 98% | [3]; at 1.2 µM 92% | [3]; at 3.7 µM 99% | [3]; at 11.0 µM 100% | [3]; at 33.0 µM 99% | [3]; at 100.0 µM 98% | [4]; at 3.7 µM 99% | [4]; at 11.0 µM 99% | [4]; at 33.0 µM 99% | [4]; at 100.0 µM 98% | [5]; at 1.2 µM 71% | [5]; at 3.7 µM 99% | [5]; [17] 100% | [5]; at 11.0 µM 99% | [5]; at 33.0 µM 99% | [5]; [18] 100% | [5]; at 50.0 µM 91.5% | [5]; at 100.0 µM 98% | [6]; at 3.7 µM 99% | [6]; [17] 100% | [6]; at 11.0 µM 100% | [6]; at 33.0 µM 99% | [6]; [18] 98% | [6]; at 50.0 µM 92.5% | [6]; at 100.0 µM 98% | [7]; at 3.7 µM 99% | [7]; at 11.0 µM 98% | [7]; at 33.0 µM 98% | [7]; at 100.0 µM 97% | [8]; [18] 99% | [8]; at 50.0 µM 93.5% | [9]; at 3.7 µM 99% | [9]; at 11.0 µM 98% | [9]; at 33.0 µM 99% | [9]; at 100.0 µM 98% | [10]; [18] 98% | [10]; at 50.0 µM 92.2% | [11]; at 3.7 µM 99% | [11]; at 11.0 µM 98% | [11]; at 33.0 µM 99% | [11]; at 100.0 µM 98% | [12]; at 1.2 µM 89% | [12]; at 3.7 µM 100% | [12]; at 11.0 µM 99% | [12]; at 33.0 µM 99% | [12]; at 100.0 µM 98% | [13]; at 1.2 µM 89% | [13]; at 3.7 µM 100% | [13]; at 11.0 µM 100% | [13]; at 33.0 µM 100% | [13]; at 100.0 µM 98% | [14]; [17] 100% | [14]; [18] 100% | [15]; at 1.2 µM 76% | [15]; at 3.7 µM 100% | [15]; at 11.0 µM 99% | [15]; at 33.0 µM 99% | [15]; at 100.0 µM 98%

CCCNCC(=O)O[C@]1(CC)C(=O)OCc2c1cc1n(c2=O)Cc2cc3ccccc3nc2-1
inactive: [2]; at 1.2 µM 13% | [2]; at 3.7 µM 12% | [2]; at 11.0 µM 28% | [2]; at 33.0 µM 62% | [3]; at 1.2 µM 29% | [4]; at 1.2 µM 21% | [4]; at 3.7 µM 25% | [4]; at 11.0 µM 34% | [4]; at 33.0 µM 63% | [6]; at 1.2 µM 19% | [6]; at 3.7 µM 33% | [6]; [17] -5% | [7]; at 1.2 µM 3% | [7]; at 3.7 µM 0% | [7]; at 11.0 µM 16% | [7]; at 33.0 µM 66% | [8]; [17] 28% | [9]; at 1.2 µM 31% | [9]; at 3.7 µM 34% | [9]; at 11.0 µM 41% | [10]; [17] 0% | [10]; [18] 51% | [10]; at 50.0 µM 64.5% | [16]; at 1.2 µM 17% | [16]; at 3.7 µM 12% | [16]; [17] -9% | [16]; at 11.0 µM 28% | [16]; at 33.0 µM 69% | [16]; [18] 68% | [12]; at 1.2 µM 24% | [12]; at 3.7 µM 7% | [12]; at 11.0 µM 16% | [12]; at 33.0 µM 61% | [13]; at 1.2 µM 26% | [13]; at 3.7 µM 30% | [13]; at 11.0 µM 51% | [14]; [17] 2% | [15]; at 1.2 µM 25% | [15]; at 3.7 µM 34% | [15]; at 11.0 µM 46%
active: [1]; at 1.2 µM 80% | [1]; at 3.7 µM 90% | [1]; at 11.0 µM 94% | [1]; at 33.0 µM 95% | [1]; at 100.0 µM 96% | [2]; at 100.0 µM 85% | [3]; at 3.7 µM 72% | [3]; at 11.0 µM 81% | [3]; at 33.0 µM 89% | [3]; at 100.0 µM 93% | [4]; at 100.0 µM 86% | [5]; at 1.2 µM 83% | [5]; at 3.7 µM 88% | [5]; [17] 78% | [5]; at 11.0 µM 92% | [5]; at 33.0 µM 92% | [5]; [18] 90% | [5]; at 50.0 µM 82.5% | [5]; at 100.0 µM 92% | [6]; at 11.0 µM 75% | [6]; at 33.0 µM 90% | [6]; [18] 86% | [6]; at 50.0 µM 88.1% | [6]; at 100.0 µM 93% | [7]; at 100.0 µM 87% | [8]; [18] 82% | [8]; at 50.0 µM 79% | [9]; at 33.0 µM 71% | [9]; at 100.0 µM 86% | [16]; at 50.0 µM 76.3% | [16]; at 100.0 µM 88% | [12]; at 100.0 µM 83% | [13]; at 33.0 µM 82% | [13]; at 100.0 µM 90% | [14]; [18] 72% | [14]; at 50.0 µM 83.1% | [15]; at 33.0 µM 75% | [15]; at 100.0 µM 84%

Reference: PubChem BioAssay (NCI)
